Here are results for five compounds from PubChem BioAssay (NCATS).

The target of assay [1] is ATP-dependent 6-phosphofructokinase (Trypanosoma brucei brucei) (UniProt O15648). As to the kind of experiment: qHTS Assay to Find Inhibitors of T. brucei phosphofructokinase: hit validation (AID 492961).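 Note: luminescence reports ADP formed as PFK phosphorylates fructose-6-phosphate with ATP; % is set by controls: 0 for no effect and ±100 for the full control effect.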 A digest of the protocol:
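ADP-Glo luminescence read-out of ADP formed by 1.25 nM PFK from 0.1 mM ATP and 0.5 mM F6P (TEA pH 8.0, 45 min, RT). Compounds titrated; activity normalized to no-enzyme and full-enzyme controls.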

A short description of assay [2]: qHTS profiling for inhibitors of Plasmodium falciparum proliferation (AID 504749).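 For activity, negative = inhibition: 0% = DMSO vehicle and full inhibition = artemisinin control.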 For all read-outs here: nearly all actives have a fitted effect of over 60% in size. Note: potency is the fitted concentration of half-maximal effect. As to conditions: P. falciparum in erythrocytes, SYBR Green DNA, 72 h; for activity, negative = inhibition: at 28.7 µM (top of the series). A digest of the protocol:
(§1)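 Three-day growth assay of blood-stage parasites in erythrocytes (0.3% parasitemia, 2.5% hematocrit) at 37 C, 5% CO2, quantified by SYBR Green DNA staining after overnight detergent lysis.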

Assay [3] has as its system 3D7. The description is as above. The note with it: P. falciparum in erythrocytes, SYBR Green DNA, 72 h; series mostly up to 28.7 µM. A digest of the protocol:
as §1

Assay [4] concerns AA1029. Described as above. As to conditions: P. falciparum in erythrocytes, SYBR Green DNA, 72 h; series mostly up to 28.7 µM. The procedure, abridged: as §1
Assay [5] concerns AS120. The assay is described as above. The note with it: P. falciparum in erythrocytes, SYBR Green DNA, 72 h; series mostly up to 28.7 µM. The procedure, abridged: as §1
Assay [6] concerns ATS189. The description is as above. The note with it: P. falciparum in erythrocytes, SYBR Green DNA, 72 h; series mostly up to 28.7 µM. The procedure, abridged:
as §1

Assay [7] deals with C2A. The assay is described as above. The note with it: P. falciparum in erythrocytes, SYBR Green DNA, 72 h; series mostly up to 28.7 µM. The procedure, abridged:
as §1

In assay [8] the test system is CP185. Described as above. As to conditions: P. falciparum in erythrocytes, SYBR Green DNA, 72 h; series mostly up to 28.7 µM. A digest of the protocol:
as §1

Assay [9] relates to CP191. Described as above. The note with it: P. falciparum in erythrocytes, SYBR Green DNA, 72 h; series mostly up to 28.7 µM. A digest of the protocol:
as §1

The subject of assay [10] is CP192. The assay is described as above. As to conditions: P. falciparum in erythrocytes, SYBR Green DNA, 72 h; series mostly up to 28.7 µM. The procedure, abridged: as §1
The test system of assay [11] is CP194. The assay is described as above. As to conditions: P. falciparum in erythrocytes, SYBR Green DNA, 72 h; series mostly up to 28.7 µM. A digest of the protocol: as §1
Assay [12] concerns CP211. The assay is described as above. The note with it: P. falciparum in erythrocytes, SYBR Green DNA, 72 h; series mostly up to 28.7 µM. The procedure, abridged: as §1
The subject of assay [13] is CP217. The description is as above. The note with it: P. falciparum in erythrocytes, SYBR Green DNA, 72 h; series mostly up to 28.7 µM. A digest of the protocol: as §1
Assay [14] deals with CP237. The description is as above. As to conditions: P. falciparum in erythrocytes, SYBR Green DNA, 72 h; series mostly up to 28.7 µM. The procedure, abridged:
as §1

Assay [15] relates to CP238. Described as above. As to conditions: P. falciparum in erythrocytes, SYBR Green DNA, 72 h; series mostly up to 28.7 µM. A digest of the protocol:
as §1

In assay [16] the test system is CP247. Described as above. As to conditions: P. falciparum in erythrocytes, SYBR Green DNA, 72 h; series mostly up to 28.7 µM. A digest of the protocol:
as §1

The test system of assay [17] is CP252. Described as above. The note with it: P. falciparum in erythrocytes, SYBR Green DNA, 72 h; series mostly up to 28.7 µM. A digest of the protocol: as §1
The subject of assay [18] is CP286. The description is as above. The note with it: P. falciparum in erythrocytes, SYBR Green DNA, 72 h; series mostly up to 28.7 µM. A digest of the protocol:
as §1

In assay [19] the test system is Dd2. The assay is described as above. As to conditions: P. falciparum in erythrocytes, SYBR Green DNA, 72 h; series mostly up to 28.7 µM. The procedure, abridged:
as §1

Assay [20] deals with P94_40. The description is as above. The note with it: P. falciparum in erythrocytes, SYBR Green DNA, 72 h; series mostly up to 28.7 µM. A digest of the protocol:
as §1

Inconclusive results are not listed. Unmarked numbers belong to inactive results. The source made the active and inactive calls. Calls come from the whole dose curve; as a rule, active = well fitted curve in the direction sought with a large enough effect; inconclusive = small, poorly fitted or top-dose-only effect, or another doubt; inactive = no such curve, though single readings can be large; an effect the other way counts as inactive or inconclusive.

Sequence of ATP-dependent 6-phosphofructokinase (Trypanosoma brucei brucei) (O15648 whole entry, looked up): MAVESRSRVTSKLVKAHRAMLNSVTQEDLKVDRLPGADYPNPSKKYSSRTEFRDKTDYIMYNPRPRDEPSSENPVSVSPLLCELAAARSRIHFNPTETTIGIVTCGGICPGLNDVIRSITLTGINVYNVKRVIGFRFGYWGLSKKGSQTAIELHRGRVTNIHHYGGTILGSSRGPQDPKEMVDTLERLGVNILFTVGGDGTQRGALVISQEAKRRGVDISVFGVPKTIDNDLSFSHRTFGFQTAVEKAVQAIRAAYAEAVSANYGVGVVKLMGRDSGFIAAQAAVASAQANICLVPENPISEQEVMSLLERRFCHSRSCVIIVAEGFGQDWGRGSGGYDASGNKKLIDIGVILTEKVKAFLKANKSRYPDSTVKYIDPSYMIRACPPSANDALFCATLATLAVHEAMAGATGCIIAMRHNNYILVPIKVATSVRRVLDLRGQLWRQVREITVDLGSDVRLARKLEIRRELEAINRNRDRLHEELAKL

As for `CC[C@H](C)[C@H]1O[C@]2(CC[C@@H]1C)C[C@@H]1C[C@@H](C/C=C(\C)[C@H](O[C@@H]3C[C@H](OC)[C@H](O[C@@H]4C[C@H](OC)[C@@H](O)[C@H](C)O4)[C@H](C)O3)[C@@H](C)/C=C/C=C3\CO[C@@H]4[C@H](O)C(C)=C[C@@H](C(=O)O1)[C@]34O)O2`, the Potency result in assay [1] is “inactive”. In addition, the Potency in [2] (parasite line A) is 355 nM (active); in assay [2] (parasite line B), 794 nM (active); in assay [3], 1410 nM (active); in assay [4], 1000 nM (active); in [5], 1000 nM (active); in [6] it was 891 nM (active). The Potency is 1410 nM (active) in assay [7]; 1000 nM (active) in assay [8]; 794 nM (active) in [9]; 1690 nM (active) in assay [10]; 1350 nM (active) in [11]; 1350 nM (active) in assay [12]. Further, the Potency in assay [13] was 794 nM (active); in [14] it was 2240 nM (active); in [15], 1260 nM (active); in assay [16], 1000 nM (active); in assay [17], 794 nM (active); in assay [18] it was 1260 nM (active). Besides, the Potency was 2240 nM (active) in [19] and 1120 nM (active) in assay [20].
With `CC1C(=O)C(=O)C=CN1C` (stereo not given), the Potency result in assay [1], in assay [3], in assay [4], in assay [5], in assay [6] and in assay [7] was “inactive” each time. Further, the Potency result in assay [8], in assay [9], in assay [10], in assay [11], in assay [12] and in assay [13] was “inactive” each time. Also, the Potency result in assay [14], in assay [15], in [16], in assay [17], in [18] and in assay [19] was “inactive” throughout. Besides, in assay [20], the Potency result was “inactive”. For the same compound, the activity, negative = inhibition in assay [2] (parasite line A) was 3.53%; in assay [2] (parasite line B), 9.14%.
`Cc1ccc(Nc2ncccc2C(=O)O)cc1C`: the Potency result in assay [1], in [3], in assay [4], in assay [5], in assay [6] and in [7] was “inactive” in each case. Further, the Potency result in assay [8], in [9], in assay [10], in assay [11], in assay [12] and in [13] was “inactive” throughout. Also, the Potency entry in assay [14], in assay [15], in [16], in [17], in [18] and in assay [19] was “inactive” throughout. The Potency entry in assay [20] is “inactive”. Besides, the figures for the activity, negative = inhibition in assay [2] (parasite line A) and in assay [2] (parasite line B) were 6.4% and 7.72%, respectively.
Consider `O=[N+]([O-])O[C@H]1CO[C@H]2[C@@H]1OC[C@H]2O`, for which the Potency entry in assay [1], in assay [3], in assay [4], in assay [5], in [6] and in assay [7] was “inactive” throughout. In addition, the Potency entry in [8], in [9], in [10], in [11], in [12] and in assay [13] was “inactive” each time. Moreover, the Potency entry in [14], in assay [15], in assay [16], in [17], in assay [18] and in [19] was “inactive” each time. Also, the Potency entry in assay [20] was “inactive”. The values for the activity, negative = inhibition in assay [2] (parasite line A) and in assay [2] (parasite line B) were 14.3% and -1.17%, respectively.
As for `CN[C@H](C)CCC=C(C)C`, the Potency entry in [1] is “inactive”. For the same compound, the Potency is 355 nM (active) in assay [2] (parasite line A); 141 nM (active) in [2] (parasite line B); 316 nM (active) in assay [3]; 199 nM (active) in assay [4]; 224 nM (active) in assay [5]; 282 nM (active) in assay [6]. The Potency in [7] is 631 nM (active); in assay [8], 708 nM (active); in [9], 708 nM (active); in assay [10], 953 nM (active); in [11], 675 nM (active); in [12] it was 953 nM (active). In addition, the Potency was 355 nM (active) in [13]; 199 nM (active) in assay [14]; 355 nM (active) in assay [15]; 398 nM (active) in assay [16]; 355 nM (active) in assay [17]; 398 nM (active) in [18]. The results for the Potency in [19] and in assay [20] were 79.4 nM (active) and 178 nM (active), respectively.
